# Source: PubChem BioAssay (National Center for Advancing Translational Sciences (NCATS))
# HCV inh = HCV inhibition | Huh7.5.1 HCVcc-Cre infection, luciferase reporter, 44 h | Potency, µM (doses to about 41.8 µM), without a hit: top-dose activity change, negative = inhibition, actives largely listed as inhibitors | actives 3.4% (n = 340,000) | AID 651820; note: potency is the fitted concentration of half-maximal effect; % is set by controls: 0 for no effect and ±100 for the full control effect
#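 1,000 cells/well; 4 h culture; + compound; + HCVcc-Cre (~0.5 moi); 44 h; luciferase substrate, RT 15 min; read 15 sec.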
# CHX counter = affects cycloheximide protein synthesis inhibition readout, counter-screen; cell reporter, cycloheximide protein synthesis inhibition counterscreen; max response, %; actives 12% (n = 300,000); AID 2314; in the data active = max response mostly above about 13%, no sharp cut-off; inactive = mostly below about 14%; note: read at 38.3 µM for the half of the compounds with a filed dose; 0% is about no effect
# Pf growth 96h = P. falciparum growth inhibition at 96 hours; P. falciparum luciferase reporter growth, 96 h; actives 6.9% (n = 320,000); AID 504834; Potency, µM (top dose mostly 28.7 µM), without a hit: top-dose activity change, negative = inhibition, actives largely listed as inhibitors; note: potency is the fitted concentration of half-maximal effect; % is set by controls: 0 for no effect and ±100 for the full control effect
#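 Cell-based qHTS: luciferase-tagged P. falciparum in erythrocytes (2% hematocrit, 0.05% parasitemia final) incubated with compounds for 96 hours, 37 C, 5% CO2; luciferase detection reagent then added and luminescence measured.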
# Pf growth 48h = inhibits P. falciparum growth in the first generation, 48 h; P. falciparum luciferase growth in erythrocytes, 48 h; Potency, µM (doses to about 28.7 µM), for the others: at the highest dose activity change, negative = inhibition, actives largely listed as inhibitors; actives 5.9% (n = 310,000); AID 504832; note: potency is the fitted concentration of half-maximal effect; % is set by controls: 0 for no effect and ±100 for the full control effect
#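 Firefly luciferase activity from engineered P. falciparum reports growth; inhibitors lower the luminescent signal. Cultures contained 2% hematocrit erythrocytes at 0.1% final parasitemia.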
# HCMV antiviral = inhibitors of human cytomegalovirus; HFF cells, HCMV-luciferase reporter, 72 h; hits give low values; actives 4.5% (n = 410,000); activity change, negative = inhibition, % at 57.5 µM; in the data active = activity change below about -60%; inconclusive = no clear call, values can overlap the other calls; inactive = above about -39%; note: % is set by controls: 0 for no effect and ±100 for the full control effect
#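 Two-dose cell screen: HFF monolayers treated with compounds and infected with luciferase-expressing HCMV at 1 PFU/cell, 72 h at 37C, then lysed for luciferase measurement.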
# Shiga toxin inh = inhibitors of Shiga toxin in Vero cells. Vero cells, Shiga toxin protein synthesis inhibition reporter. inhibition, % at 38.7 µM. actives 9.2% (n = 290,000). AID 2315; in the data active = inhibition mostly above about 28%, no sharp cut-off; inactive = mostly below about 43%; note: 0% is about no effect
# The depositor's hits bear a star; i = inactive; ? = inconclusive; nt = not tested or not shown; [ ] = dose if it differs, or a comment. Compounds with a hit are over-represented: about 21% of the library has one in this group of screens. Unless noted, calls come from the whole dose curve; as a rule, active = well fitted inhibition curve with a large enough effect; inconclusive = small, poorly fitted or top-dose-only effect, or another doubt; inactive = no such curve, though single readings can be large or run the other way.
SMILES,HCV inh,CHX counter,Pf growth 96h,Pf growth 48h,HCMV antiviral,Shiga toxin inh
Cc1cc(Cl)c2oc(C(=O)NCCN3CCCCC3CO)c(C)c2c1 (centres undefined),nt,15*,13µM*,?,64,27
CC(C)=CCCC(C)CN1CCC(N2CCC(C(=O)N3CCCC3)CC2)CC1 (centres undefined),2.5µM*,1,76%,?,?,-8
Cc1ccc(Nc2nc3ccccc3c(=O)s2)cc1C,9%,-3,-21%,6%,-73*,-1
CCn1c(CC(=O)Nc2ccc(Cl)c(Cl)c2)nnc1SCc1ccc(Cl)cc1,9%,-1,-7%,4%,-100*,34
CCCS(=O)(=O)NC(=O)C1(C)CCCN(C(=O)CCc2ccccc2)C1 (centres undefined),nt,nt,nt,nt,-65*,nt
O=C(NCCCCNC(=O)c1ccccc1F)c1ccccc1F,-3%,-4,?,-4%,10,-4
CN(C)CCCN(C(=O)c1ccc([N+](=O)[O-])o1)c1nc2cc3c(cc2s1)OCO3,?,55*,-1%,4%,94,60*
COc1ccccc1N(Cc1ccccc1)S(=O)(=O)c1cccc(C(=O)NC2CC(C)(C)NC(C)(C)C2)c1,2.2µM*,nt,4.7µM*,5.9µM*,-34,nt
COCc1cc(N2CCN(C(=O)OC(C)(C)C)C[C@@H]2C)ccc1N1CC[C@H](O)C1,nt,nt,nt,nt,76,nt
O=C(Nc1ccccc1C(F)(F)F)c1cc2ccccc2o1,-19%,32*,?,212%,61,nt
Cc1cccc(OCC(=O)Nc2cccc(C(=O)Nc3ccccc3C(=O)O)c2)c1,6%,3,?,3%,43,7
C1CCN(c2c3c(nc4nnnn24)CCCC3)CC1,-3%,1,10µM*,5%,-64*,-20
CC(C)c1ccccc1-n1c(SCC(=O)N2CCc3ccccc3C2)nc2ccccc2c1=O,10µM*,9,5.9µM*,1.5µM*,-95*,-10
COc1cc(OC)c2c(-c3cccc(-c4ccc(O)cc4)c3)cc(=O)oc2c1,?,-2,nt,nt,-14,i
O=S1(=O)CC(N2CCN(CC3CC3)CC2)CN1Cc1ccccc1 (centres undefined),nt,nt,nt,nt,-12,nt
CC1CCc2nc3ccccc3c(C(=O)OCC(=O)N(C)C3CCS(=O)(=O)C3)c2C1 (centres undefined),?,5,?,?,-13,13
COc1ccccc1N1CCN(C(=O)c2cc3c(=O)n(Cc4cccs4)ccc3nc2C)CC1,nt,nt,nt,nt,10,nt
CC(C)c1nnc(NC(=O)c2cccc(-n3cnnn3)c2)s1,10%,-3,55%,17%,41,-5
COc1ccc(Br)cc1S(=O)(=O)N1CCCC1,-23%,30*,?,-23%,-16,54*
O=C(CN1C(=O)C2C3C=CC(C4CC34)C2C1=O)Oc1ccccc1 (centres undefined),17%,5,1%,10%,-1,18
CC(C)(C)OC(=O)N1CCC(c2c(C(=O)NCCN3CCOCC3)cnn2-c2ccc(F)cc2F)CC1,nt,nt,nt,nt,0,nt
Cc1noc(NS(=O)(=O)c2ccc(N/C=C/C(=O)c3ccc4c(c3)OCO4)cc2)c1C,15%,59*,?,48%,59,120*
COc1ccccc1N1C(=O)N(C(C)=O)C2C1Nc1ccccc1N2C (centres undefined),?,1,?,4.7µM*,-26,12
N#Cc1ccc(OCC(=O)NC2=NCCS2)cc1,-5%,23,25%,25%,27,51
O=C(CSc1ncnc2ccccc12)c1cccs1,3%,14,233%,418%,1,31
CO/N=C(/C(=O)N[C@@H]1C(=O)N2C(C(=O)O)=C(C[n+]3ccc(N)n3CCO)CS[C@H]12)c1csc(N)n1,nt,nt,11µM*,-6%,nt,nt
Cc1ccc(CNC(=O)c2ccc(CSCc3c(F)cccc3Cl)o2)cc1,nt,nt,nt,nt,-6,nt
CC(=O)c1ccc(NC(=O)CSc2nccn2Cc2ccc3c(c2)OCO3)cc1,nt,nt,nt,nt,38,nt
Cc1sc2ncnc(NCCN3CCOCC3)c2c1C,11µM*,1,nt,-6%,-76*,-11
CCOc1ccc(NC(=O)CN(C)C(=O)c2cccnc2SC)cc1OCC,8%,-3,32%,24%,53,-8
